# Most compounds without a hit are left out; they make up all but 2.8% or so of the library.
# KDM5B inh – blocks human KDM5B histone demethylase activity; Q9UGL1; KDM5B demethylase, FDH-coupled NADH fluorescence (FDH is formaldehyde dehydrogenase); Potency, µM (highest dose often 57.7 µM), usual class: inhibitors; hit rate 2.6% among 220,000; note: nearly all actives have a fitted effect of over 70% in size
#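 qHTS format, multiple compound concentrations. Buffer 50 mM HEPES pH 7.5/0.01% Tween-20; 200 nM KDM5BΔAP final; 10 min compound preincubation; substrate-mix levels 12.5 µM peptide, 25 µM α-KG, 0.25 mM NAD⁺; 30 min RT; ΔRFU.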
# SNCA expr inh – reduces expression of the alpha-synuclein gene; HEK-293 SNCA-luciferase knock-in, luminescence, 24 h; Potency, µM (titrated, usually from 57.2 µM), usual class: inhibitors; hit rate 0.17% among 140,000; note: nearly all actives have a fitted effect of over 45% in size
# SNCA viab count – reduces viability of HEK-293 SNCA reporter cells. HEK-293-SNCA-luc viability, GF-AFC fluorescence, 24 h. Potency, µM (doses to about 57.1 µM), hits mostly cytotoxic. hit rate 0.12% among 150,000; note: nearly all actives have a fitted effect of over 30% in size
#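 Cytotoxicity counterscreen: after 24 h compound treatment of genome-edited SNCA-luciferase HEK-293 cells, live-cell protease substrate GF-AFC read by fluorescence after 30 min; activity scaled between DMSO (0%) and medium-only (-100%), curves Hill-fitted.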
# IP6K1 inhibitor – IP6K1 kinase inhibition | AID 1645851 | activity change, % (series mostly up to about 58 µM) | IP6K1 kinase, ADP-Glo luminescence, 2 h; active compounds read low | Q92551 | hit rate 0.81% among 140,000; in the data active = activity change below about -25%
# Target sequence (Q92551 whole entry, looked up): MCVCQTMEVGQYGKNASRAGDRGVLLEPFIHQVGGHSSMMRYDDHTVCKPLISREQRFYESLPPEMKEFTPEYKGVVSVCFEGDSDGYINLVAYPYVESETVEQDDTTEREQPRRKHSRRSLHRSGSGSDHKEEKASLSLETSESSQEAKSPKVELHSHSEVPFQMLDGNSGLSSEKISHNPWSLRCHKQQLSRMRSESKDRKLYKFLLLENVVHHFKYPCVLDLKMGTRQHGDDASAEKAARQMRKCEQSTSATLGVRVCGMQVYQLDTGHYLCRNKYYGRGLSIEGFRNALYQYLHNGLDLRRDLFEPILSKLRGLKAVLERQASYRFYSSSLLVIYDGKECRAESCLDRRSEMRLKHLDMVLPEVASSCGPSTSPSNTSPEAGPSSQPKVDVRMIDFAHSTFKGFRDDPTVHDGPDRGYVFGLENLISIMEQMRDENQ
#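 ADP-Glo luminescence measures ADP made by human IP6K1 during a 2 h RT reaction with ATP/IP6 (mix at 1.3 mM/130 uM); top library doses 57.5 and 19.1 uM final.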
# Numbers stand for hits; n = inactive; u = inconclusive; x = no result given. Unless noted, calls come from the whole dose curve; as a rule, active = well fitted curve in the direction sought with a large enough effect; inconclusive = small, poorly fitted or top-dose-only effect, or another doubt; inactive = no such curve, though single readings can be large; an effect the other way counts as inactive or inconclusive.
SMILES,KDM5B inh,SNCA expr inh,SNCA viab count,IP6K1 inhibitor
Cn1ccc(NC(=O)c2cc(-c3ccccc3F)cc3c2OCCN3Cc2cccnc2)n1,28µM,n,n,n
NC(=O)NCCC(=O)N1CCc2onc(-c3cccc4ccccc34)c2C1,25.1µM,u,n,n
CCCc1cc(CN(C)c2nc(CCN)nc3sc(C)c(C)c23)[nH]n1,22.4µM,n,n,n
CN(C)C(=O)c1cc(Br)cn2ccnc12,35µM,n,n,n
O=C1N(c2ccccc2)c2ccccc2C12CCN(Cc1ccsc1)C2 (centres undefined),n,n,n,n
Cc1noc(-c2ccn3c(CNC(=O)c4cc5ccccc5[nH]4)nnc3c2)n1,u,n,n,n
Cn1c(=O)c2ccnn2c2ccc(C(=O)Nc3ccc4c(c3)OCCO4)cc21,u,n,n,n
CCc1nccc(CN2CCC(c3nn(C)c(=O)n3CC)CC2)n1,15.8µM,n,n,n
CCC(NC(=O)C(C)(C)C)c1ccccc1 (centres undefined),n,x,x,x
O=C(NC1CCCC1)N1CCN(c2nccc(Nc3ccccc3F)n2)CC1,x,u,n,n
CCCOc1ccc(C(=O)N2C[C@H](c3cccc(OC)c3)[C@@H](N)C2)cc1Cl,n,n,n,n
COc1ccccc1Nc1nc(-c2ccc3c(c2)CC(C)N3S(C)(=O)=O)cs1 (centres undefined),n,x,x,x
COc1ccc(CN2Cc3[nH]nc(-c4ccc(N5CCN(C)CC5)cc4)c3CC2=O)cc1,u,n,n,n
O=C(c1ccncc1)N1CCc2nc3cc(-c4ccccc4Cl)[nH]n3c(=O)c2C1,16µM,7.9µM,n,n
Cn1ncc2c(C(=O)Nc3cccc(Cl)c3)cc(-c3cccc(C(F)(F)F)c3)nc21,x,x,x,n
Cc1cc(C)c(Nc2ncnc3c2cnn3C)c(C)c1,u,n,n,n
O=C(Nc1ccc(-c2nnc3n2CCCC3)cc1)c1cc(-c2ccccc2)n[nH]1,31.6µM,n,n,n
CN(C)C(=O)c1ccc2c(c1)N(C)C(CC(=O)NC(C)(C)c1ccccc1)CO2 (centres undefined),n,u,n,n
CCc1c(C)cc(C(=O)N[C@@H]2[C@@H](Cc3ccccc3)[C@H]3OCC[C@@H]23)c(=O)n1C,28µM,n,n,n
CN(CC(=O)Nc1ccccc1Cl)C(=O)CSc1ncnc2scc(-c3ccccc3)c12,n,x,x,x
CCN(CC)C(=O)C1CCN(C(=O)Cn2ccc3ccc(Cl)cc32)CC1,n,x,x,x
COc1ccc(-c2cc(C(=O)NCCc3cnc[nH]3)c3c(c2)N(C)CCO3)cn1,28µM,n,n,n
CCCN(C)c1nccnc1OC1CCN(C(=O)c2ccccc2OC)C1 (centres undefined),28.2µM,n,n,n
CCc1ccccc1-n1c(C)c(C)n2c3c(=O)[nH]c(=O)n(C)c3nc12,n,x,x,x
CCc1[nH]ncc1C(=O)N[C@H]1CC[C@H](Nc2nccc(-c3ccccn3)n2)C1,12.6µM,n,n,n
SMILES,KDM5B inh,SNCA expr inh,SNCA viab count,IP6K1 inhibitor
Cc1cc(C)cc(C(=O)NCc2nnc3c(-c4nc(C(C)C)no4)cccn23)c1,22.4µM,n,n,n
COc1cccc(C(=O)Nc2oc3ccc(Cl)cc3c(=O)c2-c2ccccc2)c1,n,x,x,x
COCCNc1ccc2nnc(-c3ccc(OC)cn3)n2n1,40µM,n,n,n
CN1CCOc2c(C(=O)NCCc3cnc[nH]3)cc(-c3ccccc3)cc21,32µM,u,n,n
O=C(Cc1ccc(Cl)cc1)N1CCN(c2nnc3ccccn23)CC1,25.1µM,n,n,n
CCCNC(=O)NC[C@@H]1C=C(C)[C@H](Cc2nc3ccc(OC)cc3[nH]2)C[C@H]1C(C)C,u,u,28.2µM,n
CC(C)n1nc(OC(C)(C)C(=O)NC2CCC(O)CC2)c2cc(CN3CCOCC3)ccc21 (centres undefined),25.1µM,n,n,n
Cc1ccc(-c2cc(C(=O)NC3CC3)nn3cnnc23)cc1,x,n,n,n
Cc1ccc(-n2nc(-c3c(C)nc4scc(CC(=O)N5CCCC5)n4c3=O)cc2C)cc1,u,n,n,n
N#Cc1cccc(-c2ccnc(N[C@H]3CO[C@H]4[C@@H]3OC[C@@H]4NC(=O)C3CCCCC3)n2)c1,35µM,n,n,n
C#CCN1CCN(C(=O)c2cc(-c3ccccc3)nc3ccc(C)cc23)CC1,n,x,x,x
Cn1ncc2c(C(=O)N3CCCC3)cc(-c3ccc([S+](C)(=O)[O-])cc3)nc21,89µM,n,n,n
O=C(C1C2C(=O)N(Cc3ccc(F)cc3)C[C@@]23C=C[C@@H]1O3)N1CCSCC1 (some centres undefined),n,n,n,n
O=C(N[C@H]1CCN2C(=O)N(c3cccc4nsnc34)C(=O)[C@@H]2C1)c1ccc(F)c(Cl)c1,32µM,u,n,n
CSc1ccc(-c2ccc3c(c2)C(=O)N2CC[C@H](NC(=O)c4cccs4)[C@H]2C(=O)N3)cc1,25.1µM,n,n,n
Cc1ccc(-c2ccc3nnc(CNC(=O)COc4ccccc4)n3n2)cc1,35µM,n,n,n
Cc1ccc2c(C(=O)N3CCN(c4ccc(F)cc4)CC3)cc(NC(=O)C(C)C)cc2n1,u,n,n,n
CNC(=O)C1=C(OCc2ccccc2)c2ccccc2[S+](=O)([O-])N1c1c(C)cccc1C,x,x,x,n
O=C(NCc1cccc(C(F)(F)F)c1)NCc1coc(-c2cccs2)n1,n,x,x,x
O=C(Cn1ccn2nc(-c3ccccc3)c(CO)c2c1=O)Nc1ccc(Cl)cc1,28.2µM,n,n,n
COc1ccc(CN2CCNc3cc(Nc4cccnc4)ncc3C2)cc1O,n,n,n,n
Cc1ccccc1OCc1ccc(-c2nc(C#N)c(N3CCN(c4ccccc4)CC3)o2)o1,u,u,n,n
Cc1cccc(C)c1-c1cc(C(=O)NCc2ccc(C(F)(F)F)cc2)c2cnn(C)c2n1,x,n,n,n
Cc1ccccc1NC(=O)N1CCC(N2CCCC(C(=O)N3CCCC3)C2)CC1 (centres undefined),22µM,n,n,n
CC(=O)N1CCC(c2nnc3n2CCNC3)CC1,112µM,n,n,n
SMILES,KDM5B inh,SNCA expr inh,SNCA viab count,IP6K1 inhibitor
CC(C)c1noc(-c2ccn3c(CNC(=O)Cc4ccccc4Cl)nnc3c2)n1,15.8µM,n,n,n
Cc1oc2ccn(Cc3ccc(F)cc3)c(=O)c2c1C(=O)N1CCN(c2ccccn2)CC1,22µM,n,n,n
CN(C)C(=O)c1ccc(-c2ccc(N3CCCCCC3)nc2)cc1,28.2µM,n,n,n
CC1(CCCCN2CCOCC2)COc2ccc(C(=O)NCc3ccccc3)cc2N1 (centres undefined),40µM,n,n,n
COc1cccc(Nc2ncc(-c3c(C)noc3C)c3c2OCC3)c1,35.5µM,n,n,n
O=C(Cn1ccn2nc(-c3ccccc3)c(CO)c2c1=O)Nc1ccc(Br)cc1,u,n,n,n
O=C(Nc1ccccc1F)NC1CCN(Cc2cccc(-c3ccc(F)c(F)c3)c2)CC1,x,x,x,n
O=C1CN(Cc2ccc(-c3ccccc3)cc2)CCN1c1ccc(Cl)nn1,n,n,n,n
CCS(=O)(=O)c1oc(-c2ccc(F)cc2)nc1S(=O)(=O)c1ccccc1,u,u,7.9µM,n
O=C(C1CCC1)N1CCCC(n2cc(-c3nc(-c4ccccc4)no3)nn2)C1 (centres undefined),n,n,n,n
CN(C)C(=O)NC1(c2ccccc2)CCN(CCC[C@]2(c3ccc(Cl)c(Cl)c3)CCCN(C(=O)c3ccccc3)C2)CC1,x,x,u,n

# High-throughput results from PubChem.
